# Measured values taken from PubChem BioAssay (NCATS).
# Records with an inconclusive call do not appear. Where a call stands in place of a potency, no number is given. Active and inactive are the calls of the source. Unless noted, the call rests on the fitted dose curve; in most records, active means well fitted curve in the direction sought with a large enough effect; inconclusive means small, poorly fitted or top-dose-only effect, or another doubt; inactive means no such curve, though single readings can be large; an effect the other way counts as inactive or inconclusive.
# Experiments:
# [1] = molecular target: Rap guanine nucleotide exchange factor 3 (Homo sapiens) (UniProt O95398); assay: Confirmatory qHTS for antagonist of cAMP-regulated guanine nucleotide exchange factor 3 (EPAC1) (AID 1645880); further: nearly all actives have a fitted effect of over 55% in size; further: potency means the concentration at half of the fitted maximal effect
# Outline: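 Released BODIPY-GDP fluoresces less than Rap1-bound BODIPY-GDP; the signal is followed at 480/540 nm at 5-min intervals over 30 min, after 5 min at room temperature. Reactions contain 100 nM EPAC1, 250 nM RAP1B-BODIPY-GDP and 50 uM GDP; results are normalized to ATA and DMSO.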
# [2] = molecular target: Rap guanine nucleotide exchange factor 3 (Homo sapiens) (UniProt O95398); assay: Confirmatory qHTS for agonist of cAMP-regulated guanine nucleotide exchange factor 3 (EPAC1) (AID 1645881);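 further: EPAC1 catalysed release of BODIPY-GDP from Rap1B seen as fluorescence loss; nearly all actives have a fitted effect of over 75% in size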
# [3] = Primary qHTS for inhibitors of nuclear receptor binding SET domain protein 2 (NSD2) in an isogenic RCH-ACV NSD2 p.E1099K mutant (9B) (AID 1645876); further: nearly all actives have a fitted effect of over 70% in size
# [4] = molecular target: Glutathione peroxidase 1 (Homo sapiens) (UniProt P07203); assay: Primary qHTS Assay for Inhibitors of Recombinant Selenoprotein Glutathione Peroxidase 1 (GPX1) (AID 1845191); further: nearly all actives have a fitted effect of over 65% in size
# Outline: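 GR-coupled readout: NADPH consumption tracked by fluorescence, ex 340/em 450 nm, at t=0 and after 15 min at RT. Final mix 10 nM GPX1, 1 mM GSH, 0.5 mM CHP, 0.5 mM NADPH, 100 nM GR, 0.01% BSA, following 30 min enzyme–compound preincubation.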
# [5] = Primary qHTS for inhibitors of nuclear receptor binding SET domain protein 2 (NSD2) in an RCH-ACV wild type WT cells (2C) (AID 1645877); further: nearly all actives have a fitted effect of over 70% in size
# [6] = molecular target: Phospholipid hydroperoxide glutathione peroxidase GPX4 (Homo sapiens) (UniProt P36969); assay: Primary qHTS Assay for Inhibitors of Recombinant Selenoprotein Glutathione Peroxidase 4 (GPX4) (AID 1845192); further: series mostly up to about 50 µM; nearly all actives have a fitted effect of over 65% in size
# Outline: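 Steps: GPX4 plus compound, 30 min RT; add GR/GSH/NADPH master mix; start with cumene hydroperoxide; read 340/450 nm fluorescence at 0 and 15 min. Finals were 200 nM GPX4, 1 mM GSH, 0.5 mM CHP, 0.5 mM NADPH, 100 nM GR.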
# [7] = qHTS drug screen for cell cycle checkpoint inhibitors in PARPi-resistant BRCA-mutant ovarian cancer cell lines. (AID 1963452; calls by dose curve); settings: PEO1/OlaR viability, CellTiter-Glo luminescence, 96 h, stronger effect = lower value
# Outline: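 PEO1, PEO4 and PEO1/OlaR ovarian cancer cells, 600 per well, exposed 96 h at 37C to a dilution series. Viability read by CellTiter-Glo luminescence, normalized to DMSO and empty wells; activity summarized as Z-AUC.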
# [8] = molecular target: Rap guanine nucleotide exchange factor 4 (Homo sapiens) (UniProt Q8WZA2); assay: Confirmatory qHTS for agonist of cAMP-regulated guanine nucleotide exchange factor 4 (EPAC2) (AID 1645884);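 further: nucleotide exchange releases bodipy-GDP from Rap1 and this lowers its fluorescence; nearly all actives have a fitted effect of over 65% in size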
# [9] = molecular target: Rap guanine nucleotide exchange factor 4 (Homo sapiens) (UniProt Q8WZA2); assay: Confirmatory qHTS for antagonist of cAMP-regulated guanine nucleotide exchange factor 4 (EPAC2) (AID 1645885); further: nearly all actives have a fitted effect of over 25% in size; further: potency means the concentration at half of the fitted maximal effect
# [10] = measured here: PEO1 parental Z-AUC
# Sequence of Glutathione peroxidase 1 (Homo sapiens) (P07203 whole entry, looked up): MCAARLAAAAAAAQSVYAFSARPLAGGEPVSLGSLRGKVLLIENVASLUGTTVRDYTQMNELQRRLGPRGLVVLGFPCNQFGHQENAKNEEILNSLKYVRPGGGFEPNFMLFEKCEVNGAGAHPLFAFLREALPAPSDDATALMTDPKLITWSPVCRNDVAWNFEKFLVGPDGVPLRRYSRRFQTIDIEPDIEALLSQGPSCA
# Sequence of Rap guanine nucleotide exchange factor 4 (Homo sapiens) (Q8WZA2 whole entry, looked up): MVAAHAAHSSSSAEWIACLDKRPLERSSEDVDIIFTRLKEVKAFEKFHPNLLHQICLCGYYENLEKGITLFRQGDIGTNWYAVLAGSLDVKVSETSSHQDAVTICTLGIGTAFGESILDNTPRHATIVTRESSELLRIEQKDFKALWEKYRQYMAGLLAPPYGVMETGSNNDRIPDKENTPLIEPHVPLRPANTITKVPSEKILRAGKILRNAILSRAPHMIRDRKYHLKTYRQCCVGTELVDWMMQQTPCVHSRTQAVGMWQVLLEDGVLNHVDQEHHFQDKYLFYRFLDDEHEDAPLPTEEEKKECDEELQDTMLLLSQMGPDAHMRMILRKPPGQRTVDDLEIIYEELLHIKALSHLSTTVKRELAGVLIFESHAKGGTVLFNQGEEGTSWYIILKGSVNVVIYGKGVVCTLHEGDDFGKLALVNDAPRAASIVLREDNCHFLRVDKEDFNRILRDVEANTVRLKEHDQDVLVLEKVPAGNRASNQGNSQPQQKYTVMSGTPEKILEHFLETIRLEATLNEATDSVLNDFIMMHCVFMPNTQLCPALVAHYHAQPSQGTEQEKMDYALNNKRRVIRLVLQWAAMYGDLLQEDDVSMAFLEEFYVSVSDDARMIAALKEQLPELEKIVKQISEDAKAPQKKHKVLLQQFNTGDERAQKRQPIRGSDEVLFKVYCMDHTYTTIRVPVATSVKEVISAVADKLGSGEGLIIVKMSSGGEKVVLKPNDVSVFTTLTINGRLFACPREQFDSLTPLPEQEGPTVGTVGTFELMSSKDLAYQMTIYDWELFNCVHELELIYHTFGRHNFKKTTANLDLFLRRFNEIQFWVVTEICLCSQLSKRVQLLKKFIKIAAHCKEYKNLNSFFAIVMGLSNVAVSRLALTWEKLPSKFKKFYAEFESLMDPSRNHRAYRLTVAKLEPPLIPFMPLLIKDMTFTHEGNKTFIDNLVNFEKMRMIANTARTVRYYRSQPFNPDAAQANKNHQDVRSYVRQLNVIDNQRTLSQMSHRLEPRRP
# Sequence of Rap guanine nucleotide exchange factor 3 (Homo sapiens) (O95398 whole entry, looked up, the tested form may be a part): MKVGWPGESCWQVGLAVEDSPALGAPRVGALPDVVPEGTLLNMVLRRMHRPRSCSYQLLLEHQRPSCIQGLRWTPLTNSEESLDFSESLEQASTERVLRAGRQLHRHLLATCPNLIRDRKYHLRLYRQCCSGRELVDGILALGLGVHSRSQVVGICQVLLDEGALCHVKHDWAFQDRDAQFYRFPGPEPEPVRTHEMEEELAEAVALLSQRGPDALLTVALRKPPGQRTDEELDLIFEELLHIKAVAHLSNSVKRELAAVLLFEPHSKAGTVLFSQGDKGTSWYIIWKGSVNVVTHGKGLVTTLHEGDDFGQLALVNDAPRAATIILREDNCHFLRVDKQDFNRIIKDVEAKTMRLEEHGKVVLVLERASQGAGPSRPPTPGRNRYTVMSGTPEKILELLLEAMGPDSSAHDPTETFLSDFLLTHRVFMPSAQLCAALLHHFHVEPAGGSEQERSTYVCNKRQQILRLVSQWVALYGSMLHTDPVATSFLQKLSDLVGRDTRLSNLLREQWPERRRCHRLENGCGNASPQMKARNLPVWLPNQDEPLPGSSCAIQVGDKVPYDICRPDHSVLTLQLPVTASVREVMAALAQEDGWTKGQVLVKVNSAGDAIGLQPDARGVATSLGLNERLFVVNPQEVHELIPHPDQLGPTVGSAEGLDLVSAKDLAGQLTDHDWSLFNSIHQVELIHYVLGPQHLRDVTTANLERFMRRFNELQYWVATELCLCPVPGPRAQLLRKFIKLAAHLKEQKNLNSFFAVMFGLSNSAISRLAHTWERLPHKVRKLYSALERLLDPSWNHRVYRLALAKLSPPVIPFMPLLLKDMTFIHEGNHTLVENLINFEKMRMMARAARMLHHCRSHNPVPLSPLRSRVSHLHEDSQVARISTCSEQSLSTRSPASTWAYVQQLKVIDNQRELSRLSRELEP
# Sequence of Phospholipid hydroperoxide glutathione peroxidase GPX4 (Homo sapiens) (P36969 whole entry, looked up): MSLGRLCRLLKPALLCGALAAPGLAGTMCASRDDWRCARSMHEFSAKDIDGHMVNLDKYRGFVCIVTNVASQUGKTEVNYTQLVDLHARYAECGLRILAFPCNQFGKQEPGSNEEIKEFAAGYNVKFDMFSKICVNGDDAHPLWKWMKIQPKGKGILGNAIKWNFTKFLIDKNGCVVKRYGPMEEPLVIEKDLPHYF
structure (smiles),measurement,setting,value
O=C1CCN(Cc2ccccc2)CCN1[C@H](COc1ccccc1)Cc1ccccc1,Potency,[1],inactive
same,Potency,[2],inactive
COc1ccc(Cl)cc1NC(=O)CN(C)Cc1cccs1,Potency,[1],inactive
same,Potency,[2],inactive
COc1ccccc1-c1nc(SCC(=O)Nc2ccc(C)c(C)c2)n[nH]1,Potency,[3],inactive
same,Potency,[4],inactive
CCOC(=O)c1ccc(N(C(=O)c2ccccc2)c2ccccc2)cc1,Potency,[1],inactive
same,Potency,[2],inactive
COc1ncc(Nc2ncc(C(C)N3CCN(S(C)(=O)=O)CC3)cc2-c2nc(C)nc(N)n2)cc1F (stereo unspecified),Potency,[5],inactive
same,Potency,[4],inactive
same,Potency,[6],inactive
same,Z-AUC,[7],0.314 (inactive)
same,Z-AUC,[7]; [10],0.577
same,Z-AUC,[7]; measured here: PEO4 Z-AUC,0.144
CC1=C(c2ccc(O)cc2)[C@H](c2ccc(OCCN3CCCCC3)cc2)Oc2cc(O)ccc21,Potency,[3],inactive
same,Potency,[4],inactive
same,Potency,[6],inactive
same,Z-AUC,[7],0.716 (inactive)
same,Z-AUC,[7]; [10],0.402
same,Z-AUC,[7]; measured here: PEO4 Z-AUC,-0.752
COc1cc(OC)c2c(-c3ccccc3)cc(=O)oc2c1,Potency,[1],inactive
same,Potency,[2],inactive
same,activation,[8],"5.59% [at 17.1 µM, percent relative to cAMP agonist control] (inactive)"
COc1ccc(CCn2c(=N)c(S(=O)(=O)c3ccc(C)cc3)cc3c(=O)n4ccccc4nc32)cc1,Potency,[1],79.4 µM (active)
same,Potency,[2],inactive
same,activation,[8],"-30.1% [at 17.1 µM, percent relative to cAMP agonist control] (inactive)"
same,Potency,[9],inactive
CCCCN(C(=O)CSc1n[nH]c(-c2ccc(C)cc2)n1)c1c(N)n(CCCC)c(=O)[nH]c1=O,Potency,[1],inactive
same,Potency,[2],inactive
same,Potency,[8],inactive
same,Potency,[9],inactive
Cc1cnc2ccccc2c1/C=C/c1ccc(N(C)C)cc1,Potency,[1],inactive
same,Potency,[2],inactive
same,Potency,[8],inactive
Cc1ccc2c(/C=C/c3ccc(N(C)C)cc3)ccnc2c1C,Potency,[1],inactive
same,Potency,[2],inactive
same,Potency,[8],inactive
CCCCOC(=O)Nc1ccc(S(=O)(=O)Nc2nccs2)cc1,Potency,[1],inactive
same,Potency,[2],inactive
same,Potency,[8],inactive
Cc1ccc2nccc(/C=C/c3ccc(N(C)C)cc3)c2c1,Potency,[1],inactive
same,Potency,[2],inactive
same,Potency,[8],inactive
Cc1[nH]c2ccccc2c1/C=C/c1ccc2ccccc2n1,Potency,[1],inactive
same,Potency,[2],inactive
same,Potency,[8],inactive
COc1ccc(C(=O)c2ccc(Br)cc2)c2ccccc12,Potency,[1],inactive
same,Potency,[2],inactive
same,Potency,[8],inactive
Cc1ccc(CN2C(=O)CSC2c2ccc(F)cc2)cc1 (stereo unspecified),Potency,[1],inactive
same,Potency,[2],inactive
same,Potency,[8],inactive
Cc1cc(C)cc(NC(=O)c2sc3nc(-c4ccccc4)cn3c2C)c1,Potency,[1],inactive
same,Potency,[2],inactive
same,Potency,[8],inactive
C#C[C@]1(OC(C)=O)CCC2C3CCC4=CC(=O)CC[C@@H]4C3CC[C@@]21C (stereo partly specified),Potency,[1],inactive
same,Potency,[2],inactive
same,Potency,[8],inactive
same,Potency,[9],39.3 µM (active)
O=c1c2ccccc2oc2ccc(Oc3ccccc3)cc12,Potency,[1],inactive
same,Potency,[2],inactive
same,Potency,[8],inactive
COCCN(CCOC)c1nc(-c2ccccc2)nc2ccccc12,Potency,[1],inactive
same,Potency,[2],inactive
same,Potency,[8],inactive
COc1ccccc1CNC(=O)CSc1ccc(-c2cccs2)nn1,Potency,[1],inactive
same,Potency,[2],inactive
same,Potency,[8],inactive
same,Potency,[9],inactive
Cc1cc(/C=C/c2ccnc3ccccc23)ccc1N(C)C,Potency,[1],inactive
same,Potency,[2],inactive
same,Potency,[8],inactive
Cn1cc(/C=C/c2ccc3ccccc3n2)c2ccccc21,Potency,[1],inactive
same,Potency,[2],inactive
same,Potency,[8],inactive
COc1ccc(C2CN=NC23CCc2ccccc2C3=O)cc1 (stereo unspecified),Potency,[1],inactive
same,Potency,[2],inactive
same,Potency,[8],inactive
COc1cc(/C=N/NC(=O)c2ccccc2)ccc1O,Potency,[1],inactive
same,Potency,[2],inactive
same,Potency,[8],inactive
same,Potency,[9],inactive
CC(C)(C)[C@H]1CCC(=O)N([C@H](CN=[N+]=[N-])Cc2ccccc2)CC1,Potency,[1],inactive
same,Potency,[2],inactive
same,Potency,[8],inactive
C=CCn1c(N)c(S(=O)(=O)c2cccs2)c2nc3ccccc3nc21,Potency,[1],33.8 µM (active)
same,Potency,[2],inactive
same,Potency,[8],inactive
COC(=O)c1cc(Br)c(=O)n(CCC2=CCCCC2)c1,Potency,[1],inactive
same,Potency,[2],inactive
same,activation,[8],"0% [at 17.1 µM, percent relative to cAMP agonist control] (inactive)"
CCN(CCn1cccn1)Cc1c(C(=O)N2CCCCCCC2)nc2ccc(Cl)cn12,Potency,[1],inactive
same,Potency,[2],inactive
same,Potency,[8],inactive
same,Potency,[9],inactive
CN1CC(O)C2=CC(=O)C(=O)C=C21 (stereo unspecified),Potency,[1],2.8 µM (active)
same,Potency,[2],inactive
same,Potency,[8],inactive
C(=C\c1ccnc2ccccc12)/c1ccc2ccccc2n1,Potency,[1],inactive
same,Potency,[2],inactive
same,Potency,[8],inactive
Cc1ccc(S(=O)(=O)N2[C@@H](c3cccc(Cl)c3)C(C(=O)O)=CC[C@H]2c2ccc(C(C)C)cc2)cc1,Potency,[1],67.5 µM (active)
same,Potency,[2],inactive
same,Potency,[8],inactive
C[C@@H]1CCC(=O)N(CC[C@H](Oc2ccccc2)c2ccccc2)CC1,Potency,[1],inactive
same,Potency,[2],inactive
same,Potency,[8],inactive
CCc1ccccc1NC(=O)c1oc(=O)c2ccccc2c1-c1ccccc1,Potency,[1],inactive
same,Potency,[2],inactive
same,Potency,[8],inactive
same,Potency,[9],inactive
